This is part of a sample that, as a whole, favours compounds with a hit. Of some 83,000 tested, about 20% had one in any assay.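 In brief: 96-well plates, 48 h treatment, single concentration, percent growth endpoint.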 Unmarked numbers belong to inactive results. Activity calls are given as the source filed them. Rule for the calls: active = growth percent below 10; inactive = the rest.
Assays:
Experiment in all cases: NCI-60 one-dose screen, 48 h (100 = growth as untreated, 0 = no growth, -100 = all killed)
Conditions in all cases: 10 µM unless noted
NCI-H23 lung = system: NCI-H23 lung
NCI-H226 lung = system: NCI-H226 lung
NCI-H322M lung = system: NCI-H322M lung
HOP-62 NSCLC = system: HOP-62 NSCLC
NCI-H460 lung = system: NCI-H460 lung
HOP-92 NSCLC = system: HOP-92 NSCLC
NCI-H522 lung = system: NCI-H522 lung
A549/ATCC NSCLC = system: A549/ATCC NSCLC
786-0 renal = system: 786-0 renal
COLO 205 colon = system: COLO 205 colon
DU-145 prostate = system: DU-145 prostate
K-562 leukemia = system: K-562 leukemia
MALME-3M melanoma = system: MALME-3M melanoma
MDA-MB-231 breast = system: MDA-MB-231 breast
RXF 393 renal = system: RXF 393 renal
SF-268 CNS = system: SF-268 CNS
SF-295 CNS = system: SF-295 CNS
SF-539 CNS = system: SF-539 CNS
UACC-257 melanoma = system: UACC-257 melanoma
M14 melanoma = system: M14 melanoma

SMILES	growth (NCI-H23 lung)	growth (NCI-H226 lung)	growth (NCI-H322M lung)	growth (HOP-62 NSCLC)	growth (NCI-H460 lung)	growth (HOP-92 NSCLC)	growth (NCI-H522 lung)	growth (A549/ATCC NSCLC)	growth (786-0 renal)	growth (COLO 205 colon)	growth (DU-145 prostate)	growth (K-562 leukemia)	growth (MALME-3M melanoma)	growth (MDA-MB-231 breast)	growth (RXF 393 renal)	growth (SF-268 CNS)	growth (SF-295 CNS)	growth (SF-539 CNS)	growth (UACC-257 melanoma)	growth (M14 melanoma)
C=C(C)[C@@H]1CC[C@]2(COC(C)=O)CC[C@]3(C)[C@H](CC[C@@H]4[C@@]5(C)CCCN(C(C)=O)C(C)(C)[C@@H]5CC[C@]43C)[C@@H]12	89.2%	45.2%	61.3%	82.6%	0.0182% (active)	69.3%	59.6%	33.8%	8.13% (active)	-76.5% (active)	59.9%	0.971% (active)	51%	45.2%	64.1%	90.9%	104%	81%	60%	-65.9% (active)
CN(C)S(=O)(=O)Oc1ccc(-c2sc3cc(OS(=O)(=O)N(C)C)ccc3c2C(=O)c2ccc(OCCN3CCCCC3)cc2)cc1	74.4%	64.6%	87.9%	49.8%	32.2%	28.5%	39.6%	52.7%	21.5%	36.1%	63.4%	-8.94% (active)	17.7%	77.5%	26.8%	42.1%	48.6%	52.2%	-17.5% (active)	2.03% (active)
Cc1ccc(-c2csc(N(C(=O)N3CCN(c4cc5c(cc4F)c(=O)c(C(=O)O)cn5C4CC4)CC3)c3ccccc3)n2)cc1	-0.349% (active)	7.91% (active)	4.96% (active)	4.78% (active)	5.91% (active)	-18% (active)	-0.464% (active)	13.7%	4.6% (active)	8.13% (active)	21.4%	13.5%	3.95% (active)	24.2%	4.05% (active)	20.4%	2.22% (active)	-0.211% (active)	9.78% (active)	21.1%
CCN1C(=O)N(CC)C2Nn3c(s/c(=C\c4ccccc4Br)c3=O)=NC21 (stereo not given)	25.6%	57.5%	46.7%	37%	4.16% (active)	42.9%	-12.8% (active)	12.7%	25.3%	14.4%	13.6%	10.7%	59.5%	19.7%	28.4%	50.1%	25.2%	-20.1% (active)	46.1%	9.07% (active)
COc1ccc(C(=O)Cn2c(C(=O)c3ccc(OC)cc3)nc3ccccc32)cc1	50.5%	37.4%	76.6%	37.8%	10.5%	45.2%	-27.7% (active)	41.3%	36.3%	38.8%	54.6%	7.61% (active)	37.2%	27.8%	20.4%	44.5%	1.78% (active)	19.4%	48.5%	-2.49% (active)
Nc1nc(N)c2c(n1)NC(c1cccc(Nc3ccnc4cc(C(F)(F)F)ccc34)c1)CC(c1ccc(Br)cc1)=N2 (stereo not given)	66.3%	93.9%	96.1%	58.2%	29.9%	42.8%	48.8%	45.9%	68.9%	34%	71.2%	10.5%	53.6%	57.3%	40.7%	61.4%	52%	83.9%	71.5%	42.9%
O=C1Nc2ccccc2C1(c1c[nH]c2ccccc12)c1c[nH]c2ccccc12	-13.5% (active)	8.63% (active)	-15.6% (active)	49.3%	70.6%	-6.64% (active)	21.6%	58.7%	83.7%	-27.7% (active)	29.6%	42.9%	81.8%	49%	-53% (active)	53.2%	86.3%	47.1%	94.6%	66%
